Hits are enriched below; roughly 4.1% of the tested compounds scored in any of these assays.
hcDAF12 agonist: H. contortus DAF-12 nuclear receptor activators, primary screen, cell-based, luminescence, HEK293, lit1-tk-luc reporter; 370,000 compounds, 1.4% hits; HEK293 hcDAF-12 lit1-tk-luc reporter; 0% DMSO, 100% Δ7-dafachronic acid; activation, % at 6.8 µM; AID 652067, 2013;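 active = activation above the mean of all tested compounds plus 3 SD, cut at about 5.5% in these data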;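 note: 100% = response to 3 µM Δ7-dafachronic acid high control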
DAX1 inh-1: DAX1 (NR0B1) inhibitors, primary screen, cell-based, HEK293, Gal4-DAX1, luciferase luminescence; inhibition, % at 6.75 µM; HEK293 Gal4-DAX1 luciferase reporter; AID 504766, 2011; Nuclear receptor subfamily 0 group B member 1 (Homo sapiens), P51843; 340,000 compounds, 0.99% hits;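 active = inhibition above the mean over all tested compounds plus 3 SD, cut at about 4.2% in these data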;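 note: 0% = DAX1-transfected cells with DMSO and 100% = empty-vector control cells with DMSO; inhibition shows as a rise in luminescence from relieved DAX1 repression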
Target sequence (P51843 207-470 limits assumed): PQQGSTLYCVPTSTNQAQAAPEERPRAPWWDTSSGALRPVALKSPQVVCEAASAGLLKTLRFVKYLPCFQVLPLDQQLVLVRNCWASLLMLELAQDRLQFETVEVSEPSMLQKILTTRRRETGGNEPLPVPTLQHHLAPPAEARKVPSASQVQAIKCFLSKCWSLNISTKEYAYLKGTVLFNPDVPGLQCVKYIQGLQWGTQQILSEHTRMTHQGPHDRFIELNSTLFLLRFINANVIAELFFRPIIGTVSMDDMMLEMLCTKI
ssDAF-12 act: S. stercoralis DAF-12 nuclear receptor activators, primary screen, cell-based, luminescence, HEK293, GRIP1 co-expression, lit1-tk-luc; AID 652126, 2013; activation, % at 6.8 µM; HEK293 ssDAF-12/GRIP1 lit1-tk-luc reporter; % of 3 µM dafachronic acid response; 370,000 compounds, 1% hits;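 active = activation above the mean over all tested compounds plus 3 SD, cut at about 0.9% in these data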;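 note: 0% = DMSO-only wells and 100% = 3 µM delta7-dafachronic acid wells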
DAX1 inh-2: DAX1 (NR0B1) inhibitors on StAR promoter, primary screen, cell-based, luminescence, SF-1 (NR5A1), full-length DAX-1 | HEK293T StAR-luciferase reporter, SF-1/DAX-1 repression relief | AID 652010, 2013 | inhibition, % at 6.8 µM | 370,000 compounds, 1.1% hits;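 active = inhibition above the mean over all tested compounds plus 3 SD, cut at about 3.6% in these data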;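 note: 0% = DAX-1 cells with DMSO and 100% = cells lacking DAX-1 with DMSO; higher inhibition means more luminescence from relief of DAX-1 repression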
hgDAF12 agonist: H. glycines DAF-12 receptor agonists, primary screen, cell-based, luminescence, HEK293, GAL4 fusion, UAS-luciferase; Nuclear hormone receptor DAF-12 (Heterodera glycines), GAL4 fusion; HEK293 GAL4-hgDAF12 UAS-luciferase reporter, agonist luminescence; normalized to butyrate control; activation, % at 6.8 µM; 370,000 compounds, 1.8% hits; AID 687014, 2013;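 active = activation above a cutoff set at the mean of all screened compounds plus 3 SD, cut at about 10% in these data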;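 note: 0% = DMSO wells and 100% = sodium butyrate wells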
* hit, by the source's call.

How did CC1C(=O)Nc2ccccc2N1C(=O)c1ccc(O)cc1 (stereo not given) do in these assays?
hcDAF12 agonist: -3; DAX1 inh-1: 1; ssDAF-12 act: -1; DAX1 inh-2: 0; hgDAF12 agonist: 1

Results for CCOC(=O)C1CCCN(C(=O)/C=C/c2ccccc2)CC1 (stereo not given) ?
hcDAF12 agonist: 1; ssDAF-12 act: -1; DAX1 inh-2: -1; hgDAF12 agonist: 3

Results for O=C(/C=C(\Nc1cccc(OC(F)F)c1)c1ccccc1)c1ccccc1 ?
hcDAF12 agonist: 1; ssDAF-12 act: -1; DAX1 inh-2: 2; hgDAF12 agonist: 6

What do the screens show for `CCCc1nc2c3ccccc3ccn2c1Cc1cccc(F)c1`?
hcDAF12 agonist: 5; ssDAF-12 act: 1.1*; DAX1 inh-2: 2; hgDAF12 agonist: 10

What do the screens show for `CCCCN1CC(COCc2ccccc2)Oc2cccc(NCc3cc(OC)c(OC)c(OC)c3)c2S1(=O)=O` (stereo not given)?
hcDAF12 agonist: -1; ssDAF-12 act: -1; DAX1 inh-2: -4; hgDAF12 agonist: -4

Results for CCc1nnc(NC(=O)CSc2nnc3c(n2)[nH]c2ccccc23)s1 ?
hcDAF12 agonist: -1; DAX1 inh-1: 0; ssDAF-12 act: 1.8*; DAX1 inh-2: 0; hgDAF12 agonist: 1

Results for Cc1ccc(Cc2nc3ccccc3n2C(CCc2ccccc2)c2nc3ccccc3[nH]2)cc1 (stereo not given) ?
hcDAF12 agonist: 0; ssDAF-12 act: -1; DAX1 inh-2: 3; hgDAF12 agonist: 2

What do the screens show for `CC(C)(C)N(Cc1cn(Cc2ccccc2)nn1)S(=O)(=O)c1ccc(N2CCCC2)cc1Br`?
hcDAF12 agonist: -5; ssDAF-12 act: -2; DAX1 inh-2: 1; hgDAF12 agonist: -2

Results for Cc1ccc(NC(=O)CCS(=O)(=O)c2ccccc2)c(C)c1 ?
hcDAF12 agonist: -2; ssDAF-12 act: 0; DAX1 inh-2: 0; hgDAF12 agonist: -1

What do the screens show for `Cc1ccc(-c2nc(C3CCCN(S(=O)(=O)c4cccs4)C3)no2)cc1` (stereo not given)?
hcDAF12 agonist: -2; ssDAF-12 act: -2; DAX1 inh-2: -2; hgDAF12 agonist: -1

What do the screens show for `COc1ccc(CNC(=O)CNC(=O)CNS(=O)(=O)c2ccc(C)c(C)c2)cc1`?
hcDAF12 agonist: 0; DAX1 inh-1: 1; ssDAF-12 act: 0.9*; DAX1 inh-2: 0; hgDAF12 agonist: 3

What do the screens show for `Cc1cccn2c(=O)c(/C=C(\C#N)S(=O)(=O)c3ccccc3)c(Oc3ccc(Cl)cc3)nc12`?
hcDAF12 agonist: -1; DAX1 inh-1: 0; ssDAF-12 act: -1; DAX1 inh-2: 0; hgDAF12 agonist: 1

What do the screens show for `O=C(c1nc2ncccn2n1)N1CCN(c2ccccc2)CC1`?
hcDAF12 agonist: -1; DAX1 inh-1: 0; ssDAF-12 act: -1; DAX1 inh-2: 3.7*; hgDAF12 agonist: -1

What do the screens show for `CCC(=O)c1ccc(OC(=O)c2cnccn2)cc1`?
hcDAF12 agonist: 1; DAX1 inh-1: 5.0*; ssDAF-12 act: -1; DAX1 inh-2: 0; hgDAF12 agonist: 4

How did COc1cc(-c2cnc3c(NC=O)cc(-c4ccccc4)cn23)cc(OC)c1OC do in these assays?
hcDAF12 agonist: -3; ssDAF-12 act: -2; DAX1 inh-2: 4.2*; hgDAF12 agonist: -3

What do the screens show for `COc1ccccc1-c1nc(NC(C)=O)n[nH]1`?
hcDAF12 agonist: 4; ssDAF-12 act: 1.8*; DAX1 inh-2: 0; hgDAF12 agonist: 1

Results for COc1ccc(OC)c(/C=C/C(=O)Nc2ccc(OC)nc2)c1 ?
hcDAF12 agonist: 0; DAX1 inh-1: 5.6*; ssDAF-12 act: -2; DAX1 inh-2: -1; hgDAF12 agonist: 1

How did O=c1c2ccccc2ncn1-c1ccccc1[N+](=O)[O-] do in these assays?
hcDAF12 agonist: -2; DAX1 inh-1: 2; ssDAF-12 act: -1; DAX1 inh-2: 0; hgDAF12 agonist: -3

How did CC(C)(C)C(=O)OCc1nc(-c2ccc3c(c2)OCCO3)cs1 do in these assays?
hcDAF12 agonist: 2; DAX1 inh-1: 1; ssDAF-12 act: -1; DAX1 inh-2: 0; hgDAF12 agonist: 4

Results for CCOc1ccc(Nc2nc(-c3cccnc3)cs2)cc1 ?
hcDAF12 agonist: 4; DAX1 inh-1: 6.2*; ssDAF-12 act: 0; DAX1 inh-2: 1; hgDAF12 agonist: 8

What do the screens show for `FC(F)(F)c1ccccc1Cc1c(C2CCCCC2)nc2c3ccccc3ccn12`?
hcDAF12 agonist: 2; ssDAF-12 act: 1.7*; DAX1 inh-2: 2; hgDAF12 agonist: 3

Results for COCCN1Cc2cc(C(=O)OC)c3c(c2C1=O)c1ccccc1n3S(=O)(=O)c1ccc(OC)cc1 ?
hcDAF12 agonist: 0; ssDAF-12 act: -1; DAX1 inh-2: 0; hgDAF12 agonist: 1

What do the screens show for `Nc1nc(SCc2ccccn2)c2ncn(C3CCCC3)c2n1`?
hcDAF12 agonist: -1; DAX1 inh-1: 2; ssDAF-12 act: -1; DAX1 inh-2: 1; hgDAF12 agonist: 11*

What do the screens show for `CCOC(=O)C(NC(=O)Nc1ncccn1)(Oc1ccccc1)C(F)(F)F` (stereo not given)?
hcDAF12 agonist: -1; DAX1 inh-1: 1; ssDAF-12 act: -1; DAX1 inh-2: 4.2*; hgDAF12 agonist: 4

What do the screens show for `O=C(NN=C1CCCC1)c1ccn[nH]1`?
hcDAF12 agonist: 1; DAX1 inh-1: 2; ssDAF-12 act: 1; DAX1 inh-2: 2; hgDAF12 agonist: 12*

Results for Cc1c(C(=O)Nc2cnccn2)oc2ccccc12 ?
DAX1 inh-1: 3

Results for Cc1ccsc1/C=N/NC(=O)c1c[nH]c2ccccc12 ?
hcDAF12 agonist: 2; DAX1 inh-1: 0; ssDAF-12 act: 1; DAX1 inh-2: 0; hgDAF12 agonist: 11*

How did O=[N+]([O-])c1ccc2nc(-c3ccc(Cl)cc3)n(OCc3ccccc3)c2c1 do in these assays?
hcDAF12 agonist: 2; DAX1 inh-1: 2; ssDAF-12 act: 0; DAX1 inh-2: 3; hgDAF12 agonist: 9

Results for COc1cc([N+](=O)[O-])ccc1NC(=S)Nc1cccc(C(=O)O)c1 ?
hcDAF12 agonist: 7.0*; DAX1 inh-1: 1; ssDAF-12 act: -1; DAX1 inh-2: 1; hgDAF12 agonist: 5

Screening data as filed in PubChem.
